Rango complex inh = qHTS Assay for Inhibitors of Rango (Ran-regulated importin-beta cargo) - Importin beta complex formation | Rango CFP/YFP FRET sensor + importin beta, 45 min | 340,000 tested, 0.031% active | Importin subunit beta-1 (Homo sapiens), Q14974 | Potency, µM (titrated, usually from 92.2 µM), for the others: at the top dose inhibition of complex formation; calls by dose curve;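 further: 0% = DMSO wells and 100% = buffer wells lacking importin beta; nearly all actives have a fitted effect of over 15% in size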
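Inhibition scored from the CFP 486 nm/YFP 530 nm FRET ratio 45 min after adding 0.125 microM importin beta to 50 nM Rango biosensor preincubated 5 min with compound (room temperature, PBS with DTT, Tween-20, BSA). No-importin wells as positive control.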
ELG1 repair inh = qHTS screen for small molecules that inhibit ELG1-dependent DNA repair in human embryonic kidney (HEK293T) cells expressing luciferase-tagged ELG1 | HEK293T ELG1-luciferase reporter, luminescence, 16 h; DNA damage induced by 5-fluorouridine | Potency, µM (top dose mostly 46.1 µM), without a hit: top-dose activity change, negative = inhibition, hits mostly inhibitors | 330,000 tested, 2.3% active | AID 504467, 2011; further: on the % scale 0 is the no-effect control and ±100 the full control effect; nearly all actives have a fitted effect of over 55% in size
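5-Fluorouridine DNA damage + compound/DMSO, 2,000 cells/well, 16 h, 37 °C/5% CO2. ONE-Glo, 30 min RT, luminescence. Readout = decrease in reporter signal.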
Rango dissoc inh = qHTS Assay for Inhibitors of RanGTP induced Rango (Ran-regulated importin-beta cargo) - Importin beta complex dissociation | AID 540253, 2011 | Biochemical FRET Rango-importin beta, RanGTP-induced dissociation | 340,000 tested, 0.071% active | Potency, µM (doses to about 46.1 µM), for inactives: at the top dose activity change, negative = inhibition | Snurportin-1 (Homo sapiens) + GTP-binding nuclear protein Ran (Homo sapiens) + Importin …; calls by dose curve; further: % of control where 0% means no effect; nearly all actives have a fitted effect of over 45% in size
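Rango (0.1 uM)–importin beta (0.25 uM) complex; RanGTP-RCC1 trigger; 45 min RT; CFP/YFP FRET read.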
Tb PFK block = qHTS Assay to Find Inhibitors of T. brucei phosphofructokinase; T. brucei PFK, ADP-Glo luminescence; Potency, µM (highest dose often 57.5 µM), for the others: at the highest dose activity, negative = inhibition, actives largely listed as inhibitors; 330,000 tested, 0.17% active;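 further: 0% = uninhibited 1x PFK enzyme wells and -100% = no-enzyme wells; nearly all actives have a fitted effect of over 60% in size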
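PFK 1.25 nM, F6P 0.5 mM, ATP 0.1 mM, 0.1 M TEA pH 8.0, 5 mM MgCl2, 0.01% Tween20, 0.1% BSA; 45 min RT. ADP-Glo readout. qHTS titration up to 57 uM; curves fitted, compounds curve-classed.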
Tb PGK inh = qHTS Assay to Find Inhibitors of Phosphoglycerate Kinase; Phosphoglycerate kinase, glycosomal (Trypanosoma brucei brucei), P07378; PGK/GAPDH coupled, Kinase-Glo luminescence, 60 min; Potency, µM (titrated, usually from 57.5 µM), for the others: at the top dose activity change, negative = inhibition, hits mostly inhibitors; 380,000 tested, 0.043% active; AID 602233, 2012; further: on the % scale 0 is the no-effect control and ±100 the full control effect; nearly all actives have a fitted effect of over 60% in size
Target sequence (P07378 whole entry, looked up): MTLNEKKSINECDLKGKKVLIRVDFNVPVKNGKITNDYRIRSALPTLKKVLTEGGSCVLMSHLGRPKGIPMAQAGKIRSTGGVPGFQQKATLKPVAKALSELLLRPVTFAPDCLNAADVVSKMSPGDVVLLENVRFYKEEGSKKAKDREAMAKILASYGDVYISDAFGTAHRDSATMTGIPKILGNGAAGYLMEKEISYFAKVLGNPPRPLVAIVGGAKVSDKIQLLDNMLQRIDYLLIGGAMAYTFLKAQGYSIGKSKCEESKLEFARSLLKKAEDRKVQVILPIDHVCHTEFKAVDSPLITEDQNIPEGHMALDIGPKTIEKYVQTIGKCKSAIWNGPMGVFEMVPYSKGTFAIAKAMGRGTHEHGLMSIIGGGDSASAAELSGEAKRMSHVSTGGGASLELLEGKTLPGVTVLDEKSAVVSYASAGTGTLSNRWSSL
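Recombinant glycosomal PGK reaction used 1,3-bisphosphoglycerate generated in-well by GAPDH (100nM final) in 100mM TEA pH 7.6, 5mM MgCl2, 0.01% Tween-20. After 60 minutes at room temperature, ATP was read by Kinase-Glo Plus luminescence end-point.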
PKM2 activator = qHTS Assay for Activators of Human Muscle isoform 2 Pyruvate Kinase | Pyruvate kinase PKM (Homo sapiens), P14618 | Potency, µM (series often up to 57.5 µM), for the others: at the highest dose activation, usual class: activators | purified PKM2, Kinase-Glo ATP luminescence, activation; response scale: 0% is enzyme alone, no compound | 260,000 tested, 0.34% active; further: on the % scale 0 is the no-effect control and ±100 the full control effect; nearly all actives have a fitted effect of over 55% in size
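hPK-M2, >95% pure; 0.1 mM ADP / 0.5 mM PEP final; imidazole pH7.2 buffer w/ 7 mM MgCl2, 50 mM KCl; 1 h RT; Kinase-Glo lum. Intermediate enzyme activity for dual inhibitor/activator qHTS.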
Active calls of the source: *; i = inactive; ? = inconclusive; / = no result shown. An excerpt weighted towards active compounds, which were near 2.4% of everything screened. Unless noted, the call rests on the fitted dose curve; in most records, active means well fitted curve in the direction sought with a large enough effect; inconclusive means small, poorly fitted or top-dose-only effect, or another doubt; inactive means no such curve, though single readings can be large; an effect the other way counts as inactive or inconclusive. Potency means the concentration at half of the fitted maximal effect.

SMILES	Rango complex inh	ELG1 repair inh	Rango dissoc inh	Tb PFK block	Tb PGK inh	PKM2 activator
CN(CC(=O)Nc1ccc(F)cc1)C(=O)c1cc(-c2ccco2)nc2ccccc12	-3.0%	?	-16.0%	-24.2%	-18.6%	/
COc1ccc(/C=C2\Sc3ccc(C(=O)NCc4cccnc4)cc3N(C)C2=O)cc1OC	?	18.3µM*	0.7%	-9.4%	i	9.7%
Cc1ccc(N(CC(=O)Nc2ccccc2C(=O)NCc2ccco2)S(=O)(=O)c2ccccc2)cc1C	5.0%	?	2.5%	0.4%	-3.5%	0.1%
COc1ccc(NC(=O)c2oc3ccc(S(=O)(=O)N4CCC5(CC4)OCCO5)cc3c2C)cc1Cl	/	/	/	/	i	/
COc1cccc2cc(C(=O)NCCN3CCOCC3)c(=O)oc12	-0.1%	10.4%	-1.8%	0.9%	-2.6%	/
COCCCn1c(SCc2ccccc2F)nc2c(sc3ccccc32)c1=O	/	/	/	/	i	/
CC(=O)Nc1ccc(Nc2nc(C)c([N+](=O)[O-])c(Nc3ccccc3)n2)cc1	-1.4%	14.6µM*	1.3%	0.4%	-5.2%	-2.7%
O=[N+]([O-])c1cccc(Cl)c1NCCNS(=O)(=O)c1ccccc1	-0.7%	17.4%	-0.2%	-5.6%	-7.7%	14.1µM*
C=CCn1c(SCC(=O)Nc2cc(OC)c(NC(=O)c3ccco3)cc2OC)nnc1-c1ccncc1	0.3%	23.1µM*	5.3%	-0.5%	-3.1%	1.3%
COc1ccc(NC(=O)CSc2nc3ccc(Nc4nc(N5CCOCC5)nc(N5CCOCC5)n4)cc3s2)cc1	0.6%	2.31µM*	0.2%	0.9%	i	/
O=C(c1ccccc1)c1cn[nH]c1-c1ccccc1O	3.5%	0.6%	-5.6%	-0.3%	-0.9%	-0.4%
CCc1ccc(/C=N/NC(=O)c2cc(-c3ccccc3OC)nc3ccccc23)s1	?	18.4µM*	6.5%	1.6%	-2.8%	3.6%
CCCOc1ccc(CCCN=C(N)N)cc1Cl	-2.0%	13µM*	3.5%	1.0%	-7.9%	3.7%
CCc1cc2ccc(OC)cc2nc1SCC(=O)N1CCN(C(=O)c2ccco2)CC1	-1.8%	20.6µM*	25.4%	-8.8%	7.7%	1.1%
CCOc1ccccc1NC(=O)Cn1cnc2onc(-c3ccc(F)cc3)c2c1=O	/	/	/	/	-7.2%	/
CC(=O)c1cccc(NC(=O)c2cc(-c3ccncc3)nc3ccccc23)c1	6.8%	20.6µM*	18.1%	6.8%	0.7%	/
Cc1nn(S(=O)(=O)c2cccs2)c(C)c1Sc1ccccc1	/	-4.8%	/	1.4%	/	15.8µM*
Cn1c(=O)c2c(nc(N/N=C/c3cccnc3)n2Cc2ccccc2)n(C)c1=O	1.1%	?	10.8%	-0.8%	1.0%	-2.0%
COc1ccc(NS(=O)(=O)c2cccc(NC(=O)c3cnccn3)c2)cc1Br	4.0%	18.3µM*	-12.3%	1.6%	11.4%	1.8%
CCOC(=O)C1=C(C)NC2=C(C1c1ccc([N+](=O)[O-])cc1)S(=O)(=O)c1ccccc12 (stereo not given)	-0.8%	10.3µM*	4.7%	0.2%	-5.0%	-4.2%
CCOc1ccc(S(=O)(=O)Nc2cc(SCC(=O)O)c(O)c3ccccc23)cc1	3.1%	?	-4.0%	-22.9%	-0.1%	2.4%
CCCCn1c(NC(=O)c2ccccc2Cl)c(C#N)c2nc3ccccc3nc21	?	23.1µM*	?	2.8%	-21.9%	2.1%
Cc1ccc(Nc2c(-c3ccc(C)o3)nc3cnccn23)cc1	?	?	?	-13.2%	-7.8%	11.2µM*
Cc1ccc(S(=O)(=O)N2CCN(C(=O)CC(C)n3nc(C)c(Cl)c3C)CC2)cc1C (stereo not given)	1.6%	-8.9%	-10.7%	-1.8%	-0.9%	5.4%
CSc1nc2nc3c(cc2c(=O)n1-c1cccc(C)c1)COC(C)(C)C3	-0.1%	20.6µM*	20.3%	-6.2%	2.9%	-1.7%
SMILES	Rango complex inh	ELG1 repair inh	Rango dissoc inh	Tb PFK block	Tb PGK inh	PKM2 activator
COC(=O)c1ccc(OC)c(CN2CCCN(Cc3ccc(C)cc3)S2(=O)=O)c1	/	/	/	/	3.3%	/
O=C(CCCn1c(=O)[nH]c2ccccc2c1=O)NCCSCc1ccccc1	-2.4%	4.3%	31.5%	-4.9%	-9.9%	3.4%
CCOC(=O)c1sc(-c2ccccc2)cc1NC(=O)Nc1ccc([N+](=O)[O-])cc1	1.6%	6.51µM*	8.8%	0.5%	-6.1%	1.1%
CCNc1nc(-c2cc(C)n(Cc3ccco3)c2C)cs1	?	-2.8%	-21.5%	2.2%	-2.9%	18.8%
CCOCCCNC(=O)/C(C#N)=C/c1cc(OC)c(O)c([N+](=O)[O-])c1	-1.6%	17.4%	11.8%	?	-0.2%	-3.0%
COc1cccc(-c2nnc3n2N=C(c2cc(OC)ccc2OC)CS3)c1	0.5%	18.4µM*	9.0%	-7.6%	1.1%	-13.0%
CN(C)C(=O)c1cc(C(=O)c2ccc(F)cc2F)c[nH]1	0.1%	?	7.9%	-4.6%	1.0%	/
COc1cc(C2NC(=S)NC3=C2CCc2ccccc23)cc(OC)c1OC (stereo not given)	-3.8%	1.8%	-22.3%	0.0%	-0.1%	-0.1%
COc1cc(/C=N/NC(=O)c2ccc(-c3ccccc3)cc2)cc(OC)c1OC	0.4%	16.4µM*	6.2%	-6.0%	-2.8%	-3.6%
Cc1cccc(NC(=O)C2CC3CCC2C3)c1C (stereo not given)	-0.4%	/	-5.5%	/	-7.7%	/
CCn1c(C)[n+](Cc2ccccc2)c2ccc(Cl)cc21	-0.5%	14.6µM*	-13.4%	1.3%	-4.6%	-14.1%

Screening results: PubChem, National Center for Advancing Translational Sciences (NCATS)
